HTR5A ag: counter-screen for OPRM1-OPRD1 agonists: human HTR5A agonism. P47898. HTR5A agonist assay, luminescence, cell-based. activation, % at 9.3 µM. 340,000 tested, 0.61% active; in the data active = activation mostly above about 9.5%, no sharp cut-off; inactive = mostly below about 7.6%
Target sequence (P47898 whole entry, looked up): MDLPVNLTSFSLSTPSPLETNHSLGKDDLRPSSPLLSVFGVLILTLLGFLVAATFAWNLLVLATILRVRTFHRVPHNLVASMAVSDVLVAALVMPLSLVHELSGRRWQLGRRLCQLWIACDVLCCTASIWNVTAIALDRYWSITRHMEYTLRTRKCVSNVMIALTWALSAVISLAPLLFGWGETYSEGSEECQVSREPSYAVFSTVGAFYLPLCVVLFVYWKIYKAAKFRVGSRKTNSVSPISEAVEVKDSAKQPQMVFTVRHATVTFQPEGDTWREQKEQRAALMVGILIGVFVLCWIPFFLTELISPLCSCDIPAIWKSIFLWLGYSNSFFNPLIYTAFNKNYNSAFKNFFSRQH
HTR5A inv ag: HTR5A inverse agonism, opioid heterodimer counter-screen; HTR5A cell line, luminescence; 340,000 tested, 0.083% active; P47898; inhibition, % at 9.3 µM; in the data active = inhibition mostly above about 23%, no sharp cut-off; inactive = mostly below about 18%
OPRM1-OPRD1 inv: inverse agonists of human mu-delta opioid receptor heterodimerization; 340,000 tested, 0.21% active; cell-based MOR-DOR heterodimer luminescence, inverse agonism; P35372+P41143; inhibition, % at 9.3 µM; AID 504357; in the data active = inhibition above about 22%, passing the limit was not always enough
MOR-DOR ag-1: OPRM1-OPRD1 heterodimerization agonism. cells, luminescence. AID 504326. 340,000 tested, 0.3% active. activation, % at 9.3 µM
MOR-DOR ag-2: counter-screen for HTR5A agonists: OPRM1-OPRD1 heterodimerization agonism. shares compounds with HTR5A ag. U2OS counter-screen cells, complementation luminescence, 3 h. activation, % at 9.3 µM. 800 tested, 13% active
HTR5A ag conf: confirmation of human HTR5A agonists; shares compounds with HTR5A ag; HTR5A agonist cell assay, luminescence; activation, % at 9.3 µM; 800 tested, 17% active; in the data active = activation above about 17%
Hits are given with their value; 0 = inactive; - = no result given. Most compounds without a hit are left out; they make up all but 1.1% or so of the library. Rule as the data show it, unless noted: active = activation above about 18%; inactive = the rest.

SMILES	HTR5A ag	HTR5A inv ag	OPRM1-OPRD1 inv	MOR-DOR ag-1	MOR-DOR ag-2	HTR5A ag conf
CCOc1ccccc1N(CC(=O)NCCSc1ccccn1)S(=O)(=O)c1ccccc1	25	0	0	0	126	0
O=C(NCCCO)C(=O)NCC1OCCCN1S(=O)(=O)c1cccs1 (stereo not given)	17	0	0	0	0	0
O=C(NCc1ccc2c(c1)OCO2)C1CC(=O)N(CCc2ccc(F)cc2)C1 (stereo not given)	16	0	0	0	0	0
C/C=C/C=[N+](\[O-])C(C)/C(=N/O)c1ccc(F)cc1 (stereo not given)	17	0	0	0	0	0
CCOC(=O)c1c(C)[nH]c(C(=O)CSc2ccc(Cl)cc2)c1C	15	0	0	0	0	0
Cc1nn(-c2ccccc2)c(Cl)c1C(=O)NCC(C)C	0	0	0	0	-	-
Cc1ccccc1NC(=O)Cc1nc(COC(=O)C(C)C)cs1	0	0	0	0	-	-
COc1ccc(C(=O)OCC(=O)N(C)C2CCS(=O)(=O)C2)cc1S(=O)(=O)N(C)Cc1ccccc1 (stereo not given)	0	0	0	0	-	-
COc1cc(/C=N/Nc2nc(C)nc3c2cnn3-c2ccccc2)ccc1O	16	0	0	0	0	0
Cc1ccc(NC(=O)COC(=O)c2oc3ccccc3c2C)cc1S(=O)(=O)N1CCOCC1	0	0	0	0	-	-
CN(c1ccc(OCC(=O)N2CCCC2)cc1)S(=O)(=O)c1ccc(Cl)cc1	17	0	0	0	0	0
COc1cccc(C2N(Cc3ccccc3)C(=O)C2(F)F)c1OC (stereo not given)	16	0	0	0	0	0
O=C(NCC1COCCO1)c1cc(COc2ccc(F)cc2F)on1 (stereo not given)	0	0	0	0	-	-
Cc1ccc(NC(=S)N/N=C2\CC(C)(C)Oc3ccc(O)cc32)cc1	0	0	0	0	-	-
CC(=O)Nc1ccc(S(=O)(=O)NCCc2c[nH]c3ccc(C)cc23)cc1	27	0	0	0	60	0
O=C(NCCc1c[nH]c2ccccc12)C(=O)NCC(c1cccnc1)N1CCN(c2ccccc2)CC1 (stereo not given)	23	0	0	0	0	40
COc1cccc(-c2sc3ccc(OC)cc3c2-c2ccc(OCCN3CCCC3)cc2)c1	0	0	0	0	-	-
Cc1ccccc1C(=O)c1cccn1CC(=O)NCc1ccc2c(c1)OCO2	17	0	0	0	0	24
CCOc1ccc(N2C(=O)CC(NC3CCN(C(=O)c4cccs4)CC3)C2=O)cc1 (stereo not given)	0	0	0	0	-	-
COc1ccc(CCNC(=O)c2ccc(N3CCCCS3(=O)=O)cc2)cc1OC	0	0	0	0	-	-
COc1cccc(-c2sc3ccccc3c2-c2ccc(OCCN3CCCC3)cc2)c1	16	0	0	0	0	19
CC1CC(C)(C)NC(=S)N1CCC(=O)N1CCc2ccccc2C1 (stereo not given)	15	0	0	0	0	0
CCOc1ccc(C(=O)N2CCN(Cc3ccccc3)CC2)cc1OCC	16	0	0	0	0	0
CC(C)c1ccc(NC(=S)NC2CCCCCC2)cc1	16	0	0	0	27	0
COCCN(C(=O)c1cc(-c2ccccc2Cl)nc2ccccc12)c1c(N)n(CC(C)C)c(=O)[nH]c1=O	0	0	0	0	-	-
SMILES	HTR5A ag	HTR5A inv ag	OPRM1-OPRD1 inv	MOR-DOR ag-1	MOR-DOR ag-2	HTR5A ag conf
O=C1OCCC1Sc1nnc(-c2ccccc2Cl)n1Cc1ccccc1 (stereo not given)	0	0	0	0	-	-
O=C(Nc1ccc(-n2cc(Cl)cn2)cc1)c1ccncc1	14	0	0	0	18	0
Cc1ccc(NC(=O)COC(=O)C2CCC2)cc1S(=O)(=O)N1CCOCC1	0	0	0	0	-	-
Cc1cccc(NC(=S)N/N=C2/CCCCc3ccccc32)c1	0	0	0	0	-	-
CC(C)(C)c1cc(C(=O)NNC(=O)Nc2ccccc2)n(Cc2ccccc2)n1	0	0	0	0	-	-
COc1ccccc1OCC(=O)Nc1ccc(Cl)cc1	0	0	0	0	-	-
N=C1S/C(=C\c2ccc(O)cc2)C(=O)N1c1ccc(F)cc1	15	0	0	0	0	0
COc1ccccc1OCC(=O)Nc1ccc(NC(=O)COc2ccccc2OC)cc1	24	0	0	0	0	0
Cc1ccc(-c2nnc(-c3ccccc3Br)o2)cc1	0	0	0	0	-	-
COC(=O)C1=C(C)N(Cc2ccccc2)C(=NCc2cc(OC)c(OC)c(OC)c2)N[C@H]1c1ccc(Br)cc1	14.4	0	0	0	0	0
C/C(=N/NC(=O)CNc1ccc(C)cc1)c1ccc(Br)s1	24	0	0	0	0	38
